Fam108B inh: blocks mouse Fam108B hydrolase in RBBP9 counter-screen; inhibition, % at 9.51 µM; recombinant Fam108B, FP-Rh probe fluorescence polarization; AID 1947; 0.33% of 300,000 active;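 active = inhibition above the screen mean inhibition plus 3 SD, computed separately per campaign, cut at about 18% in these data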;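 also: inhibitors lower polarization as less probe binds the enzyme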
PREPL inh: inhibitors of human prolyl oligopeptidase-like enzyme PREPL. recombinant PREPL, fluorescence polarization activity-based probe. inhibition, % at 5.96 µM. 0.68% of 320,000 active. AID 2751
Target sequence (Q4J6C6 whole entry, looked up): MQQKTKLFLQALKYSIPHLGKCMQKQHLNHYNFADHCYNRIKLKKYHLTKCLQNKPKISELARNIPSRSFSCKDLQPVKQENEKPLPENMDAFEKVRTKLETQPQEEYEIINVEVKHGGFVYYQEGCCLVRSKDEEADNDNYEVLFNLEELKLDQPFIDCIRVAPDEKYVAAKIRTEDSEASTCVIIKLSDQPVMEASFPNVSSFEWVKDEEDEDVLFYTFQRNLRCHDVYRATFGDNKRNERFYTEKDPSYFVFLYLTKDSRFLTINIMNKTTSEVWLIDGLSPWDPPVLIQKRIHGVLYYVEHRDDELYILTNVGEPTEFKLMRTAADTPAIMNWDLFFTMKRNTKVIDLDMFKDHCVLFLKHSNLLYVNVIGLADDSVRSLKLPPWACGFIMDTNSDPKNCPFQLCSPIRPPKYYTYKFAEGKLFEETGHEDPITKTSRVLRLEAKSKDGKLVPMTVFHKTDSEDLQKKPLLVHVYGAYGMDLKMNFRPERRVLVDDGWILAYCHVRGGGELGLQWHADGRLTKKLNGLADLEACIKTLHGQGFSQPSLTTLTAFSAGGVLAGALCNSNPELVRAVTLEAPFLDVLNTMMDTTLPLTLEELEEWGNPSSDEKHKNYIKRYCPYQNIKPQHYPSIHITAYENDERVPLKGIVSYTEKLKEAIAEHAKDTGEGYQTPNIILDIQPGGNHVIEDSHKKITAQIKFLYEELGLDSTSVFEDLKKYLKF
LYPLA1 inh: blocks human lysophospholipase 1, a PME1 counter-screen. O75608. recombinant LYPLA1, FP-Rh probe fluorescence polarization. inhibition, % at 5.9 µM. 0.16% of 320,000 active. AID 2174;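 active = inhibition above the mean of all tested compounds plus 3 SD, set per campaign, cut at about 14% in these data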;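 also: inhibitors block serine hydrolase probe labeling of LYPLA1 so polarization falls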
PME-1 primary: blocks human protein phosphatase methylesterase 1 | Q9Y570 | recombinant PME-1, FP-Rh probe fluorescence polarization | inhibition, % at 5.9 µM | 0.53% of 320,000 active | AID 2130;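 active = inhibition above the campaign mean of all compounds plus 3 SD, cut at about 26% in these data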;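 also: competitive labeling of PME-1 active site by serine hydrolase directed probe; inhibitors block probe labeling so polarization falls and inhibition rises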
LYPLA2 inh: blocks human lysophospholipase 2, a PME1 counter-screen; recombinant LYPLA2, FP-Rh probe fluorescence polarization; inhibition, % at 5.9 µM; 0.38% of 320,000 active; AID 2177;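 active = inhibition above the screen-wide mean plus 3 SD, limit set per campaign, cut at about 26% in these data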
Fam108b confirm: Fam108b (mouse) hydrolase inhibition, confirmation assay | shares compounds with Fam108B inh | recombinant Fam108b, FP-Rh probe fluorescence polarization | inhibition, % at 9.51 µM | 44% of 930 active;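 active = inhibition above a limit from the primary screen, the mean over all compounds plus 3 SD, cut at about 19% in these data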;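 also: inhibitors free the probe so polarization falls as inhibition rises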
LYPLA1 conf: counter-screen for PME1 inhibitors: confirmation of human LYPLA1 inhibitors. shares compounds with LYPLA1 inh. recombinant LYPLA1, FP-Rh probe fluorescence polarization. inhibition, % at 5.9 µM. 69% of 480 active;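 active = mean inhibition across replicates above the hit cutoff set in the primary screen, cut at about 15% in these data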;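 also: loss of FP-Rh probe labeling of LYPLA1 seen as lower polarization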
LYPLA2 conf: LYPLA2 (human) inhibition, confirmation counter-screen. shares compounds with LYPLA2 inh. recombinant LYPLA2, FP-Rh probe fluorescence polarization. inhibition, % at 5.9 µM. 72% of 1,100 active;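 active = mean inhibition across replicates above the hit cutoff set in the primary screen, cut at about 26% in these data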;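 also: blocked labeling of the enzyme by serine hydrolase FP-Rh probe lowers polarization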
PREPL confirm: human PREPL inhibition, confirmation; shares compounds with PREPL inh; recombinant PREPL, fluorescence polarization activity probe; inhibition, % at 5.96 µM; 67% of 2,000 active
Of the large screens only hits and unclear results are named; the others gave an inactive call (follow-up assays come after a bar, where shown). In the library only some 1.3% were active in any assay of this set; here they are far more common. Rule as the data show it, unless noted: active = inhibition above about 43%; inactive = the rest.

Cc1cc(OCC(=O)N2CCN(c3ccccn3)CC2)c(C)cc1Br	none
Cc1ccc(S(=O)(=O)N2CCN(C(=O)CSc3ncn[nH]3)CC2)c(C)c1	none
COc1ccccc1C(=O)NCC(=O)N=Nc1c(O)n(C(C)C)c2ccccc12	LYPLA1 inh 20 | LYPLA1 conf 27
O=C(Nc1ccncc1)c1ccc2c(c1)C(=O)N(C1CCCCC1)C2=O	LYPLA1 inh 26, LYPLA2 inh 52 | LYPLA1 conf 31
COc1ccc(/C=C2/Sc3ccc(C(=O)NCCCN4CCOCC4)cc3NC2=O)cc1OC	LYPLA1 inh 37 | LYPLA1 conf 67
O=C(COc1ccc(Br)cc1)N1CCN(c2ccc([N+](=O)[O-])c(N3CCCCC3)c2)CC1	LYPLA1 inh 66 | LYPLA1 conf 76
O=C(CSc1ccccn1)Nc1ccc2c(c1)C(=O)c1ccccc1C2=O	none
O=C(O)COc1ccccc1/C=N/NC(=O)CSc1nc2ccccc2n1Cc1ccccc1Cl	none
COc1cccc(C(=S)N2CCCC2)c1OC	none
COc1ccc2c(c1)CCc1c(C(=O)N3CCCc4ccccc43)noc1-2	LYPLA1 inh 34 | LYPLA1 conf 35
Cc1ccc(-c2nc3ccc([N+](=O)[O-])cc3[nH]2)cc1	none
O=C(COc1ccccc1)Nc1c2c(nn1-c1ccc(F)cc1)CS(=O)(=O)C2	none
CCOC(=O)NC(=O)/C(C#N)=C\Nc1sccc1C(=O)OC	LYPLA1 inh 20, LYPLA2 inh 31 | LYPLA1 conf inactive
O=C(NCc1ccccc1)c1ccc2c(=O)[nH]c3c(C(=O)NCC4CCCO4)sc(=S)n3c2c1 (stereo not drawn)	Fam108B inh 34, PREPL inh 44 | Fam108b confirm 20 | PREPL confirm 64
CN(C)C1=NC[C@H](Cc2ccccc2)N1CCCC1CCCC1	none
COc1ccc(NC(C)=O)cc1S(=O)(=O)N1CCN(Cc2cccs2)CC1	none (no result: Fam108B inh)
CCOc1cccc(-c2csc(C3COc4ccccc4O3)n2)c1 (stereo not drawn)	none
COC(=O)c1c(N)n(CCCN2CCOCC2)c2nc3ccccc3nc12	none
O=C(Nc1cc(Cl)ccc1N1CCOCC1)c1cnccn1	none
Nc1cc(C(=O)c2ccccc2)ccc1[N+](=O)[O-]	none
Cc1ccc(C(=O)OC(C)C(=O)Nc2ccc3c(c2)OCO3)c(O)c1 (stereo not drawn)	none (no result: Fam108B inh)
CCOC(=O)c1cccc(NC(=O)c2ccc3c(c2)C(=O)N(CC2CCCO2)C3=O)c1 (stereo not drawn)	LYPLA1 inh 28 | LYPLA1 conf 31
Cc1ccsc1C1Nc2ccc3ncccc3c2C2=C1C(=O)CC(C)(C)C2 (stereo not drawn)	LYPLA1 inh 16 | LYPLA1 conf inactive
Nc1ccc(O)c(C(=O)O)c1	none
Cn1c(=O)c2cc(NCc3ccccc3)nnc2n(C)c1=O	LYPLA1 inh 19, PME-1 primary 29 | LYPLA1 conf inactive
CN(C(=O)c1ccc(NC(=O)Cc2cccc([N+](=O)[O-])c2)cc1)C1CC1	LYPLA1 inh 42 (no result: Fam108B inh) | LYPLA1 conf 35
CCN(CC)c1nc2c3c(nc4c(c3c1C#N)CC(=O)N4c1ccc(Cl)cc1)NC(C)=N2	Fam108B inh 24, PREPL inh 66, PME-1 primary 27 | Fam108b confirm 18 | PREPL confirm 65
C#CCN1c2ccccc2Sc2cccnc21	LYPLA1 inh 17, PME-1 primary 29 | LYPLA1 conf inactive
CN(CCCC1CCCC1)C(=O)c1cc(COc2ccc(F)c(F)c2)on1	LYPLA1 inh 16 | LYPLA1 conf 28
Oc1c(CNc2ccccc2)cc(COCc2ccccc2)c2cccnc12	none (no result: Fam108B inh, LYPLA1 inh, PME-1 primary, LYPLA2 inh)
N#C/C(=C/c1ccc(O)c(O)c1)c1nc2ccccc2[nH]1	Fam108B inh 27, PREPL inh 60, PME-1 primary 29 | Fam108b confirm 29 | PREPL confirm 48
CCCCNCc1ccc(OCc2ccc(Cl)nc2)c(OC)c1	LYPLA1 inh 15 | LYPLA1 conf inactive
O=C(NN=C1CCCC1)c1[nH]c2ccc(Cl)cc2c1-c1ccccc1	none
Cn1c(O)c(N=NC(=O)Cn2c(C(F)(F)F)nc3ccccc32)c2ccccc21	none
Cc1ccc(OCC(=O)N2CCN(c3ccc([N+](=O)[O-])c(N4CCOCC4)c3)CC2)cc1	LYPLA1 inh 41 | LYPLA1 conf 49
O=C(CSc1n[nH]c(=O)[nH]c1=O)Nc1ccc2c(c1)C(=O)c1ccccc1C2=O	LYPLA1 inh 14 | LYPLA1 conf inactive
O=C1CC2(CCN(C(=O)COc3ccc(Cl)cc3)CC2)Oc2ccccc21	LYPLA1 inh 16 | LYPLA1 conf 21
CC(C)c1cc(=O)oc2c3c4c(cc12)CCCN4CCC3	none
CN(C)C=Nc1c(Br)cc(Br)c2nonc12	LYPLA1 inh 14 | LYPLA1 conf inactive
O=C(Nc1cccc2ncccc12)c1ccc(Cl)cc1	LYPLA1 inh 29 | LYPLA1 conf inactive
COc1cc(CNCCCN2CCOCC2)c(Br)cc1OCC(=O)Nc1ccccc1C	LYPLA1 inh 17 | LYPLA1 conf inactive
COC(=O)COC(=O)c1ccc(O)cc1	LYPLA1 inh 15 | LYPLA1 conf inactive
CN(C(=O)c1ccc(NC(=O)Cc2cccc([N+](=O)[O-])c2)cc1)C1CCCC1	none (no result: Fam108B inh, LYPLA1 inh, PME-1 primary, LYPLA2 inh)
Nc1c(S(=O)(=O)O)cc(NC(=O)c2ccccc2)c2c1C(=O)c1ccccc1C2=O	Fam108B inh 53, PREPL inh 65, PME-1 primary 54 | Fam108b confirm 50 | PREPL confirm 55
N#CCCN(CCC#N)C(=O)C1c2ccccc2Oc2ccccc21	Fam108B inh 67, PREPL inh 82, LYPLA1 inh 76, PME-1 primary 84, LYPLA2 inh 76 | Fam108b confirm inactive | LYPLA1 conf inactive | LYPLA2 conf inactive | PREPL confirm inactive
O=C(Nc1ccccc1-c1ccccc1)c1ccccc1	none
COc1cc(NC(=O)CN2CCCCC2)c(C)cc1[N+](=O)[O-]	none
Cc1cc(=O)[nH]c(N/N=C/c2c[nH]c3ccccc23)n1	none
COc1ccc(Cl)cc1NC(=O)CN1CCC(n2nnc3ccccc32)CC1	LYPLA1 inh 15 | LYPLA1 conf 19
CCCCCNC(=O)c1ccc2c(=O)[nH]c3c(C(=O)NCC4CCCO4)sc(=S)n3c2c1 (stereo not drawn)	Fam108B inh 21, PREPL inh 61 | Fam108b confirm inactive | PREPL confirm 57

High-throughput results (PubChem)
